From PubChem BioAssay (NCI)
About 79,000 compounds went through this panel and 15% of them were active in at least one assay; those are over-represented in the sample as a whole. Cut-off read from the data, not from the text of the source: active = growth inhibition above about 70%; inactive = the rest.

Key:
[1] = NCI Yeast Anticancer Drug Screen. Data for the rad50 strain (AID 155);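 note: 0% = growth of vehicle-only cultures of the same strain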; settings: S. cerevisiae rad50 strain growth inhibition; at 50.0 µM; stronger effect = higher value
In short: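 Yeast carrying a defined DNA repair defect were exposed to test compounds, and growth was compared with vehicle-treated controls to give percent inhibition.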

[2] = NCI Yeast Anticancer Drug Screen. Data for the mec2-1 strain (AID 157); settings: S. cerevisiae mec2-1 strain, at 50.0 µM, stronger effect = higher value
In short: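 Compounds were applied to mec2-1 yeast cells. Their growth was then compared with that of vehicle-treated cultures to give growth inhibition.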

[3] = NCI Yeast Anticancer Drug Screen. Data for the sgs1 mgt1 strain (AID 161);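 note: 0% = growth of cultures given vehicle only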; settings: S. cerevisiae sgs1 mgt1 strain, at 50.0 µM, stronger effect = higher value
In short: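 Compounds are added to genetically altered yeast, and growth is compared with cultures given vehicle alone to give percent inhibition.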

[4] = NCI Yeast Anticancer Drug Screen. Data for the cln2 rad14 strain (AID 165);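 note: 0% = growth equal to vehicle treated cultures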; settings: S. cerevisiae cln2 rad14 strain, at 50.0 µM, stronger effect = higher value
In short: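 Strain: cln2 rad14 yeast, altered in cell cycle control and DNA damage repair. Read-out: growth inhibition vs vehicle.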

[5] = NCI Yeast Anticancer Drug Screen. Data for the bub3 strain (AID 167); settings: S. cerevisiae bub3 mutant strain, at 50.0 µM, stronger effect = higher value
In short: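 Compounds were applied to a genetically altered yeast strain carrying a cell-cycle control defect. Growth inhibition was scored against vehicle-treated controls.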

[6] = NCI Yeast Anticancer Drug Screen. Data for the mlh1 rad18 strain (AID 175); settings: S. cerevisiae mlh1 rad18 strain growth inhibition; at 50.0 µM; stronger effect = higher value
In short: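 A repair-deficient yeast strain is exposed to test compound, and growth is scored relative to vehicle-treated controls.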

Measured: growth inhibition

CSc1ncnc2c1ncn2CCC(=O)O
inactive: [1] -33.9% | [2] 11.4% | [3] -42.1% | [4] 8.8% | [5] -13.9% | [6] -19.4%

CC1=C(C#[N+][O-])C(C)(C)CCC1
inactive: [1] 1.05% | [2] 5.1% | [3] -2.9% | [4] 10.1% | [5] -23.9% | [6] -16.2%

N#CC(C(=O)O)C(c1cccc2ccccc12)c1cccc2ccc3ccccc3c12 (centres undefined)
inactive: [1] 51% | [2] -2.3% | [3] 27.1% | [4] -4.35% | [5] 7.05% | [6] 13.8%

Cc1c2c(n3c(nc4ccccc43)c1C#N)SCC2
inactive: [1] -51.3% | [2] -49.3% | [3] -44.5% | [4] -8.5% | [5] -22% | [6] -17.5%

O=C(NCCCc1ccccc1)Nc1ccccc1
inactive: [1] 16.4% | [2] -0.65% | [3] -8.05% | [4] -10.4% | [5] -1.35% | [6] 3.45%

CN1CCc2ccccc2C1Cc1cc(OCc2ccccc2)ccc1N (centres undefined)
inactive: [1] 36.2% | [2] 1.25% | [3] 23.6% | [4] 30.6% | [5] 14.8% | [6] 22.1%

CCOC(=O)CCC(NC1=C(Cl)C(=O)c2ccccc2C1=O)C(=O)O (centres undefined)
inactive: [1] 12.2% | [2] 2.15% | [3] 20.4% | [4] -63.1% | [5] 0.15% | [6] 24.9%

CC(NC(=O)C(N)CCC(=O)O)C(=O)NCP(=O)(O)O (centres undefined)
inactive: [1] -13.1% | [2] -49% | [3] 0.35% | [4] 26.4% | [5] 4.25% | [6] 8%

O=C1NC(=O)C2(CCCC2=Nc2ccc(Br)cc2)C2C=CN(Cc3ccccc3)C=C12 (centres undefined)
inactive: [1] 0.25% | [2] -4.25% | [3] 6.3% | [4] 2.4% | [5] 3.65% | [6] 35.2%

O=C(N/N=C\c1ccccn1)Nc1ccc(N=Nc2ccccc2)cc1
inactive: [1] 6.55% | [2] -9.85% | [3] -1.65% | [4] -3.9% | [5] 5.75% | [6] 4.9%

COc1cc(NC(N)=O)ccc1Nc1c2ccc(N)cc2nc2cc(N)ccc12
inactive: [1] 69.8% | [2] 22.6% | [3] 9.05% | [4] 43% | [5] -14.9% | [6] 27.6%

c1ccc2c(c1)oc1cc3c(cc12)n1nnnc1c1cccn31
inactive: [1] 9% | [2] -1.25% | [3] -3.45% | [4] 16.4% | [5] 4.6% | [6] -7.8%

CC(=O)CCn1ncc(Cl)c(Cl)c1=O
inactive: [1] 1.4% | [2] -18.3% | [3] 3.6% | [4] 7.7% | [5] 1.15% | [6] 4.3%

CC/C(SC)=[N+](\C)[O-]
inactive: [1] 3.9% | [2] -6.9% | [3] -23.1% | [4] -5.6% | [5] -20.4% | [6] 4.25%

CC(=O)NC1c2ccccc2CCC1OC(C)=O (centres undefined)
inactive: [1] -16.4% | [2] -8.05% | [3] 22.9% | [4] -1.8% | [5] -8.55% | [6] -34.8%

CCCOc1cc(C)c(C(=O)OC(C)CN2CCCC2)c(C)c1 (centres undefined)
inactive: [1] 3.5% | [2] -22.4% | [3] 15.8% | [4] -43.7% | [5] -2.1% | [6] -20.4%

CC(=O)N=C1N(/C=C2\C(=O)Oc3ccccc3C2=O)C(=O)/C(=C/c2ccc(NC(C)=O)cc2)N1C
inactive: [1] -32.8% | [2] -26.3% | [3] 34.2% | [4] 7.7% | [5] -31.1% | [6] -12.3%

CCOC(=O)C1CCC(=O)N1Cc1c[nH]c2ccccc12 (centres undefined)
inactive: [1] 3.2% | [2] -12.7% | [3] -5.1% | [4] 1% | [5] 21.4% | [6] -14.7%

Clc1ccc(-c2onc3ccc(Br)cc23)cc1
inactive: [1] -6.65% | [2] -12.3% | [3] -1.15% | [4] -17.9% | [5] -0.75% | [6] 8.5%

CCC(C)NC(=O)c1ccccc1 (centres undefined)
inactive: [1] 16.8% | [2] 17.7% | [3] 7.8% | [4] -34.5% | [5] 1.75% | [6] 15.3%

CCOC(=O)C(=CNC(=S)Nc1ccccc1)C(=O)OCC
inactive: [1] -24.9% | [2] -22.9% | [3] -23.8% | [4] -17.1% | [5] -13.7% | [6] 2.2%

[B]C(=O)NC(CC(C)C)C(=O)NCC(=O)NC1c2ccsc2C(=O)C1O (centres undefined) (tested in a mixture with another compound)
inactive: [1] -23.5% | [2] 3.95% | [3] -23.8% | [4] -8.45% | [5] 0% | [6] 2.05%

Cc1ccc(S(=O)(=O)OCC(F)(F)C(F)(F)C(F)(F)CO)cc1
inactive: [1] 19.1% | [2] 3.3% | [3] 22.2% | [4] -15.6% | [5] 3.85% | [6] -15.5%

COc1cc(C(=O)C/C(CCC(=O)Nc2ccccc2[N+](=O)[O-])=N\NC(=O)CC#N)ccc1O
inactive: [1] -25.9% | [2] -20.8% | [3] -36.7% | [4] -11.4% | [5] -11.6% | [6] -31.4%

CCCS(CCC)=NS(=O)(=O)c1ccc(C)cc1
inactive: [1] -6.75% | [2] -0.7% | [3] 0.6% | [4] -0.8% | [5] 11.6% | [6] -9.65%

c1ccc2c(-c3c[nH]c4ccccc34)c[nH]c2c1
inactive: [1] 16.8% | [2] -1.5% | [3] -3.05% | [4] -27.2% | [5] -8.75% | [6] 15.3%

O=C(NCc1cccnc1)C1COc2cc(-c3cc(=O)c4ccccc4o3)ccc2O1 (centres undefined)
inactive: [1] -9.55% | [2] -18.9% | [3] -23.9% | [4] -5.25% | [5] -6.95% | [6] -49%

COc1ccc(/C(N)=N/OCc2ccc(C#N)cc2)cc1
inactive: [1] -13.5% | [2] -21.4% | [3] -3.2% | [4] 10.3% | [5] 20.7% | [6] -25.8%

c1ccc(C2=C(c3ccccc3)c3ccccc3C2)cc1
inactive: [1] 0.3% | [2] -7.3% | [3] 8.55% | [4] 0.35% | [5] -8.85% | [6] -9.35%

COc1ccc(Cc2cc3c(cc2OCCOC(C)=O)OCO3)cc1
inactive: [1] 16.8% | [2] 11.3% | [3] 10.4% | [4] 0.05% | [5] 15.2% | [6] 23.4%

CC(C)C(=O)Nc1ccc(Cl)c(Cl)c1
inactive: [1] 33.9% | [2] 6.35% | [3] 44.3% | [4] 41.2% | [5] -4.05% | [6] 58.1%

NC1C2CC3CC1CC(C2)O3 (centres undefined)
inactive: [1] -10.8% | [2] -8.1% | [3] -9.4% | [4] -68.5% | [5] 7.45% | [6] -14.3%

COc1ccc(C2=Nc3c(nc(SC)[nH]c3=O)NC(c3ccccc3)C2)cc1 (centres undefined)
inactive: [1] 9.45% | [2] 9.3% | [3] 19.3% | [4] 6.15% | [5] 28.3% | [6] -3.15%

CC(=O)c1ccccc1NC(=O)C(=O)C(C(=O)c1ccc2ccccc2c1)C1OC(=O)c2ccccc21 (centres undefined)
inactive: [1] -3.15% | [2] 3.45% | [3] 11.4% | [4] -44.2% | [5] 4.85% | [6] 8.25%

CCCCCCn1cnc2c(=S)nc[nH]c21
inactive: [1] 24.6% | [2] 8.35% | [3] 10.8% | [4] 7.45% | [5] -0.65% | [6] 12.8%

COc1ccc2c(=O)c(S)coc2c1
inactive: [1] 35.8% | [2] 36.5% | [3] 22.3% | [4] 9% | [5] -1.15% | [6] 41%

Cc1nc2ccccc2nc1N1CCCC1
inactive: [1] -6.2% | [2] -29.1% | [3] -26.9% | [4] -25.2% | [5] -47.8% | [6] 0.55%

O=c1[nH]c(=S)[nH]c2c1CCC2
inactive: [1] 6% | [2] 25.4% | [3] 44.2% | [4] 21.4% | [5] 35.2% | [6] 24.1%

CCn1c(=O)c2[nH]c(-n3c(Cl)nc4c3c(=O)n(CC)c(=O)n4CC)nc2n(CC)c1=O
inactive: [1] 31.1% | [2] 2.8% | [3] 2.9% | [4] 14.2% | [5] -0.5% | [6] 21.4%
